From PubChem BioAssay AID2006 (Sanford-Burnham Center for Chemical Genomics, 2009)
The whole screen tested about 290,000 compounds, of which about 1,000 (0.34%) were called active. Rule as the data show it: active = inhibition above about 50% (passing the limit was not always enough); inconclusive = no clear call, values can overlap the other calls. The sample as a whole holds a higher share of actives than the screen did.

Biological target: SUMO-conjugating enzyme UBC9 (Homo sapiens) (UniProt P63279)
Test: blockers of SAE1/SAE2–UBC9 SUMO transfer – biochemical, HTRF, uHTS, primary screen (AID 2006)
Conditions: HTRF SUMOylation assay, SAE1/SAE2 + UBC9, in vitro, at 35 µM, stronger effect = higher value

SUMO-conjugating enzyme UBC9 (Homo sapiens), sequence (P63279 whole entry, looked up): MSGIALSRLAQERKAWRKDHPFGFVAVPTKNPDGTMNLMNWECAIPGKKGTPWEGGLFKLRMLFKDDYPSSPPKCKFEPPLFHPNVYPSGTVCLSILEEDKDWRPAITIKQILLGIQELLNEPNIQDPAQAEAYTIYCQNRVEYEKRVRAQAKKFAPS

Row | SMILES | inhibition | inhibition (average of repeat tests) [%]
1 | COc1cc(N/C=C2\CC(=O)NC(C)=C2C#N)cc(OC)c1OC | 51.7% (active) | –
2 | CCOCc1nnc(NC(=O)CCC2CCCCC2)s1 | 10.6% (inactive) | –
3 | O=C(O)CCCn1cc(NC(=O)COc2cccc(Cl)c2)cn1 | 11.5% (inactive) | –
4 | O=c1onc(-c2c(F)cccc2F)n1-c1ccccc1Cl | -6.5% (inactive) | –
5 | CC(C)(C)NC(=O)CN(Cc1cccs1)C(=O)CNS(=O)(=O)c1ccccc1 | 5.5% (inactive) | –
6 | O=C(c1cccnc1)N1CCN(S(=O)(=O)c2cccs2)CC1 | -2% (inactive) | –
7 | CC(NC(=O)Nc1cccc([N+](=O)[O-])c1)c1ccc2c(c1)OCO2 (stereo unspecified) | 3% (inactive) | –
8 | CC(O)c1ccc(OCCN(C)c2ccccn2)cc1 (stereo unspecified) | 20.8% (inactive) | –
9 | O=C(CCc1ccccc1)Nc1ccnn1C1CCN(Cc2ccc(OCCO)cc2)CC1 | 6.4% (inactive) | –
10 | CC(=O)NCC(=O)N1CCC(n2nccc2NC(=O)CCCc2ccccc2)CC1 | -2.9% (inactive) | –
11 | COC(=O)c1cc(OCC(=O)NC2CCCc3ccccc32)cc(C(=O)OC)c1 (stereo unspecified) | 11.7% (inactive) | –
12 | Clc1ccccc1CSc1nnc(-c2ccco2)c(-c2ccco2)n1 | 35.9% (inactive) | –
13 | O=C1CN(C(=O)c2cc(F)cc(F)c2)c2ccccc2N1 | 6.7% (inactive) | –
14 | C/C(=N/Nc1nc(-c2ccccc2)c(CC(=O)O)s1)c1ccccc1 | 7% (inactive) | –
15 | Cc1ccc2nc(-c3ccncc3)cc(C(=O)Nc3ccc(OC(F)F)cc3)c2c1 | 61.9% (active) | –
16 | Cc1cnc(C(=O)N2CCCC(N3CCN(c4ccccc4F)CC3)C2)cn1 (stereo unspecified) | 5.2% (inactive) | –
17 | Nc1c(NCCc2ccccc2)c2ccccc2oc1=O | 6.6% (inactive) | –
18 | O=C(CNC(=O)c1ccc(F)cc1)c1ccccc1 | -1.3% (inactive) | –
19 | CCOCc1nnc(NC(=O)CCS(=O)(=O)Cc2ccccc2)s1 | 0.9% (inactive) | –
20 | CC(=O)Oc1ccc2c(C)c(CC(C)O)c(=O)oc2c1 (stereo unspecified) | 52.6% (active) | 46.3
21 | Cc1nn(Cc2ccccc2)c(C)c1NS(=O)(=O)c1ccccc1 | 3.7% (inactive) | –
22 | Cc1ccc(C)c(SCc2nc3sc(C(=O)O)c(C)c3c(=O)[nH]2)c1 | 9.1% (inactive) | –
23 | Cc1cc(/C=C2\SC(=O)N(C)C2=O)c(C)n1-c1cccc(C(=O)O)c1 | 0.8% (inactive) | –
24 | COc1cc(C2C(C(=O)Nc3ccc(F)cc3)=C(C)Nc3nc(CCCO)nn32)cc(OC)c1OC (stereo unspecified) | 11.3% (inactive) | –
25 | O=C(Nc1ccc(Br)cc1)c1cc(S(=O)(=O)Nc2ccccn2)ccc1Cl | 3.5% (inactive) | –
